In PubChem BioAssay (NCI):
The panel holds about 79,000 compounds, 15% with a hit somewhere; the sample as a whole holds those more often. Activity calls are given as the source filed them. Rule as the data show it: active = growth inhibition above about 70%; inactive = the rest.

Key:
[1] = NCI Yeast Anticancer Drug Screen. Data for the rad50 strain (AID 155);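 also: 0% = growth of vehicle-only cultures of the same strain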; conditions: S. cerevisiae rad50 strain growth inhibition, stronger effect = higher value
Procedure, shortened: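 Relative growth inhibition (compound vs vehicle) was measured in yeast with a defined repair-gene alteration.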

[2] = NCI Yeast Anticancer Drug Screen. Data for the mec2-1 strain (AID 157); conditions: S. cerevisiae mec2-1 strain, stronger effect = higher value
Procedure, shortened: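 Vehicle-treated cultures served as reference for growth inhibition of compound-exposed mec2-1 yeast.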

[3] = NCI Yeast Anticancer Drug Screen. Data for the sgs1 mgt1 strain (AID 161);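 also: 0% = growth of cultures given vehicle only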; conditions: S. cerevisiae sgs1 mgt1 strain, stronger effect = higher value
Procedure, shortened: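 Mutant yeast exposed to compound; growth scored against vehicle-only wells.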

[4] = NCI Yeast Anticancer Drug Screen. Data for the cln2 rad14 strain (AID 165);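 also: 0% = growth equal to vehicle treated cultures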; conditions: S. cerevisiae cln2 rad14 strain, stronger effect = higher value
Procedure, shortened: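 Each compound was tested on cln2 rad14 yeast. Inhibition of growth was calculated against vehicle-exposed controls.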

[5] = NCI Yeast Anticancer Drug Screen. Data for the bub3 strain (AID 167); conditions: S. cerevisiae bub3 mutant strain, stronger effect = higher value
Procedure, shortened: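 Screening used yeast with an engineered genetic alteration affecting cell cycle control. Compound-exposed cultures were compared with vehicle cultures, and reduced growth was taken as inhibition.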

[6] = NCI Yeast Anticancer Drug Screen. Data for the mlh1 rad18 strain (AID 175); conditions: S. cerevisiae mlh1 rad18 strain growth inhibition, stronger effect = higher value
Procedure, shortened: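 Vehicle-treated cultures served as the reference for growth inhibition in a yeast strain carrying DNA damage repair alterations exposed to each compound.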

[7] = at 5.0 µM (retest, dose inferred, filed as 0.5)
[8] = at 50.0 µM (retest, dose inferred, filed as 5.0)

Measured: growth inhibition

Nc1c(-c2c(Cl)cccc2Cl)[n+]([O-])c2ccccc2[n+]1[O-]
active: [1]; [8] 99% | [1]; at 50.0 µM 75% | [2]; [8] 99% | [3]; [8] 100% | [3]; at 50.0 µM 74.7% | [4]; [8] 99% | [5]; [8] 99% | [6]; [7] 72% | [6]; [8] 99% | [6]; at 50.0 µM 88.8%
inactive: [1]; [7] 26% | [2]; [7] 29% | [2]; at 50.0 µM 38.9% | [3]; [7] 44% | [4]; [7] 28% | [4]; at 50.0 µM 69.3% | [5]; [7] 45% | [5]; at 50.0 µM 66.8%

Cc1ccc2c(c1)C(=O)N(CC[P+](c1ccccc1)(c1ccccc1)c1ccccc1)C2=O
active: [1]; [7] 81% | [1]; [8] 89% | [2]; [8] 85% | [3]; [7] 74% | [3]; [8] 91% | [4]; [8] 79% | [5]; [7] 84% | [5]; [8] 90% | [6]; [7] 71% | [6]; [8] 82%
inactive: [1]; at 50.0 µM 61.8% | [2]; [7] 63% | [2]; at 50.0 µM 63.8% | [3]; at 50.0 µM 66.8% | [4]; [7] 65% | [4]; at 50.0 µM 36% | [5]; at 50.0 µM 66.7% | [6]; at 50.0 µM 62.3%

CC(=O)Nc1ccc(-c2cnc3ccccc3c2)cc1
inactive: [1]; [7] 5% | [1]; [8] 29% | [1]; at 50.0 µM 14.2% | [2]; [7] -13% | [2]; [8] 15% | [2]; at 50.0 µM 6.2% | [3]; [7] 8% | [3]; [8] 18% | [3]; at 50.0 µM 4.25% | [4]; [7] -5% | [4]; [8] -6% | [4]; at 50.0 µM 36.5% | [5]; [7] -5% | [5]; [8] -1% | [5]; at 50.0 µM 11.2% | [6]; [7] 17% | [6]; [8] 29% | [6]; at 50.0 µM 9.15%

O=C(NNS(=O)(=O)c1ccccc1)Nc1ccccc1
inactive: [1]; [7] -21% | [1]; [8] -15% | [1]; at 50.0 µM -13.4% | [2]; [7] 17% | [2]; [8] -11% | [2]; at 50.0 µM 5.85% | [3]; [7] -3% | [3]; [8] 6% | [3]; at 50.0 µM 7.45% | [4]; [7] -1% | [4]; [8] 4% | [4]; at 50.0 µM 3.8% | [5]; [7] 2% | [5]; [8] 1% | [5]; at 50.0 µM 7.2% | [6]; [7] 4% | [6]; [8] 15% | [6]; at 50.0 µM -5.3%
